# In PubChem BioAssay (Tox21):
# The source made the active and inactive calls. A call without a number means that no potency is given here. Calls follow the shape of the dose curve; as a rule, active = well fitted curve in the direction sought with a large enough effect in the repeat runs; inconclusive = weak or mixed curves; inactive = flat fitted curve, though single readings scatter.
# Experiment: qHTS assay to test for compound auto fluorescence at 460 nm (blue) in HepG2 cells (AID 720687)
# Conditions: autofluorescence 405/460 nm, 1 h; series mostly up to 91.3 µM
# From the text: U.S. Tox21 Program National Center for Advancing Translational Sciences [NCATS] NIH Chemical Genomics Center [NCGC] U.S. Environmental Protection Agency [EPA] National Institutes of Environmental Health Sciences [NIEHS] National Toxicology Program [NTP] U.S. Food and Drug Administration [FDA] Tox21 Assay Overview: Compound auto fluorescence often interferes with screening of the compound library against various biological targets and signaling pathways. Some of these compounds may have fluorophoric properties. Such properties may interfere with the assay outputs resulting in false positives and/or negatives. To decrease such complications and ensure the compound activities are relevant in terms of biological response, the Tox21 10K compound library was screened for auto fluorescence. From the fluorophores used as reporter signals in our screening assays, the auto fluorescence equivalencies of compounds against three fluorophores have been evaluated: Triamterene, Fluorescein and Rose Bengal sodium for blue, green and red fluorescence, respectively. The fluorescence intensities were measured using Excitation/Emission wavelengths at 405/460nm, 485/535nm and 540/590nm for blue, green and red labels, respectively. This assay includes the blue fluorescence data.
# Tox21 Assay Protocol Summary: 2,000 HepG2 cells in 5 uL of culture medium (MEM containing 10% FBS) per well were dispensed into black wall/clear bottom 1536-well plates using a Multidrop Combi Dispenser (ThermoFisher Scientific, Waltham, MA). The assay plates were incubated overnight at 37 C to allow cell attachment to the well bottom, followed by the transfer of 23 nL compound or DMSO vehicle by a pintool work station (Kalypsys , San Diego, CA). After the assay plates were incubated for 1 hr at 37 C and 5% CO2, fluorescence intensities in the assay plates were measured by an Envision (PerkinElmer, Shelton, CT) plate reader using three labels for measuring blue, green and red fluorescence at […] 460, 535 and 590 nm respectively.
# Potency is read from the fitted curve at half-maximal effect; tags tell the direction and shape of the fitted curve or compound fluorescence and quenching.
SMILES,Potency,"fluorescence, % of fluorescent control"
O=C(/C=C/c1ccccc1)OC/C=C/c1ccccc1,inactive,–
COc1cccc(OC)c1C(=O)O,inactive,–
c1ccsc1,inactive,–
Nc1nc2c(ncn2COCCO)c(=O)[nH]1,–,0.176% [at 18.6 µM] (inactive)
C=C(CC)C(=O)c1ccc(OCC(=O)O)c(Cl)c1Cl,inactive,–
O=C(O)c1cc(O)c2ccccc2c1O,inactive,–
CC1(C)CC(O)CC(C)(C)N1,inactive,–
CC(C)(c1cc(Br)c(OCC(Br)CBr)c(Br)c1)c1cc(Br)c(OCC(Br)CBr)c(Br)c1 (stereo not given),inactive,–
C=Cc1cccc(C)c1,inactive,–
CCCCCCCC/C=C\CCCCCCCCN,inactive,–
O=C1CCc2ccc(OCCCCN3CCN(c4cccc(Cl)c4Cl)CC3)cc2N1,inactive,–
O=C1CCCCCCCCCCCCCCCO1,inactive,–
O=S(=O)(O)c1ccccc1/C=C/c1ccc(-c2ccc(/C=C/c3ccccc3S(=O)(=O)O)cc2)cc1,5.62 µM [fluorescent] (active),–
CCCCCCCCCCCCCC[N+](C)(C)C,inactive,–
C#CC1(O)CC[C@H]2[C@@H]3CCC4=CCCC[C@@H]4[C@H]3CC[C@@]21C (stereo not given in full),inactive,–
O=C(O)c1cccc(C(F)(F)F)c1,inactive,–
CNc1ccc([N+](=O)[O-])cc1,inactive,–
CCCCCCCCCCCCCCCC[N+](C)(C)CC,inactive,–
Cc1ccc(C)cc1,inactive,–
O=S(=O)(O)c1ccc(N=Nc2c(O)ccc3ccccc23)cc1,inactive,–

SMILES,Potency,"fluorescence, % of fluorescent control"
Clc1ccnc(Cl)n1,inactive,–
O=C(O)CCN(C1(C(=O)NO)CCCC1)S(=O)(=O)c1ccc(Oc2ccc(F)cc2)cc1,inactive,–
Nc1nc(-c2ccccc2)cs1,inactive,–
CCc1ccc(Br)cc1,inactive,–
CNC(=O)c1ccccc1Sc1ccc2c(/C=C/c3ccccn3)n[nH]c2c1,inactive,–
OC/C=C/CO,inactive,–
CCOC(=O)NNc1ccc(N(CC)CC(C)O)nn1 (stereo not given),inactive,–
O=C(O)c1cc(-c2ccc(F)cc2F)ccc1O,–,-0.098% [at 18.6 µM] (inactive)
C=CC(=O)OCCOC(=O)C=C,inactive,–
CCN(CC)C(=O)c1cc(S(=O)(=O)Cc2ccccc2)c(N2CCC(c3ccccc3)CC2)cc1N(CC)CCN(C)C,inactive,–
CCC(=O)C(=O)CC,inactive,–
Cl[Si](Cl)(c1ccccc1)c1ccccc1,inactive,–
O=C(O)O,–,-0.0691% [at 3.72 µM] (inactive)
OC[C@H]1O[C@H](O[C@H]2O[C@H](CO)[C@@H](O)[C@H](O)[C@H]2O)[C@H](O)[C@@H](O)[C@@H]1O,inactive,–
CCO[Si](OCC)(OCC)OCC,inactive,–
Cc1ccc(-c2ccccc2)cc1,inactive,–
C=C(C)c1cccc(C(=C)C)c1,inactive,–
CC(=O)CC(=O)Nc1ccc(S(=O)(=O)O)cc1,inactive,–
ClCCl,inactive,–
Oc1c(I)cc(Cl)c2cccnc12,inactive,–
